Bioassay records: PubChem, National Center for Advancing Translational Sciences (NCATS)
Compounds with a hit are over-represented: about 2.9% of the library has one in this group of screens.
DRD3 antagonist: D3 dopamine receptor (human) antagonism. D3R cells, DiscoveRx beta-arrestin luminescence, antagonist mode; stronger effect = lower value. max response, negative = inhibition, %. hit rate 2.5% among 360,000. AID 652054; in the data active means max response below about -50%; inconclusive means no clear call, values can overlap the other calls; further: on the % scale 0 is the no-effect control and ±100 the full control effect
Target sequence (P35462 whole entry, looked up): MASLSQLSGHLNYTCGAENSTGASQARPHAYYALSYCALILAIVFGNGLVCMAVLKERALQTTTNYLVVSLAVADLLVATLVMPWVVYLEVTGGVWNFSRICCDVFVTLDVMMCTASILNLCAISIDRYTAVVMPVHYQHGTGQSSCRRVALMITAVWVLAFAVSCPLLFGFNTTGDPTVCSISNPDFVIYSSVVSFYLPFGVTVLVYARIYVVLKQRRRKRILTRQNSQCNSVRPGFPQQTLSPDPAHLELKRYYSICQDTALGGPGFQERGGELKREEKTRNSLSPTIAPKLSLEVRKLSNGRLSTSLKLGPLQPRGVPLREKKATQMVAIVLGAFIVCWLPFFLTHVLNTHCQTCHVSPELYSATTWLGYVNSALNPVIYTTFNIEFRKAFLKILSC
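Cells expressing the human receptor were seeded at 1500 cells/well, incubated overnight at 37 degrees C in 5% CO2, then exposed to library compounds with dopamine controls for 90 minutes at 37 degrees C before luminescent detection.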
mIDH1 inhibitor: inhibitors of human mutant IDH1 R132H; O75874; IDH1-R132H enzyme, NADPH consumption, diaphorase/resazurin fluorescence; Potency, µM (series often up to 76.6 µM), for inactives: at the highest dose activity change, negative = inhibition, hits mostly inhibitors; hit rate 0.093% among 390,000; AID 602179; further: potency means the concentration at half of the fitted maximal effect; on the % scale 0 is the no-effect control and ±100 the full control effect; nearly all actives have a fitted effect of over 65% in size
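IDH1-R132H (0.5 ug/mL) preincubated 30 min with compound, then NADPH (0.016 mM) and alpha-KG (2 mM) added; 80 min at RT, pH 7.5. Remaining NADPH coupled via diaphorase/resazurin to fluorescence (540/590 nm); concentration-response curves normalized to no-enzyme control.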
D3 ag: D3 dopamine receptor (human) agonism | D3R DiscoveRx beta-arrestin cells, luminescence, 90 min | max activation, % | hit rate 0.58% among 410,000; in the data active means max activation above about 30%; further: 0% is about no effect
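Cells at 1500/well, incubated overnight, then treated with pinned compounds (dopamine as control) for 90 min at 37 degrees C. DiscoveRx reagent added for 30 - 60 minutes at room temperature; luminescence read.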
a7 integrin act: activates integrin-mediated alleviation for muscular dystrophy. alpha7betagal myoblasts, beta-gal FDG fluorescence, 48 h. Potency, µM (top dose mostly 38.3 µM), inactives show at the highest dose activation, actives largely listed as activators. hit rate 0.064% among 350,000. AID 624291;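 further: potency means the concentration at half of the fitted maximal effect; 100% = response of the positive control SU9516; nearly all actives have a fitted effect of over 60% in size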
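Alpha7betagal+/- myoblasts (passage 13) were plated 16-24 hr, then exposed to compounds (1:260 dilution of DMSO stock) for 48 hours at 37C. After MPER lysis, β-galactosidase reporter activity was read as FDG fluorescence (ex 480/em 540) after 30 minutes.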
B2AR arrestin: agonists driving beta-arrestin recruitment to human beta2-adrenergic receptor; hit rate 0.02% among 330,000; Potency, µM (series often up to 46.1 µM), inactives show at the highest dose activation, most hits filed as activators; beta-arrestin recruitment to beta2AR, cell-based reporter; P07550; AID 492947;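 further: potency means the concentration at half of the fitted maximal effect; 0% = DMSO controls and full agonism = EC100 isoproterenol or metaproterenol; nearly all actives have a fitted effect of over 65% in size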
* = called active by the depositor; ? = inconclusive; nt = no result given. Unless noted, the call rests on the fitted dose curve; in most records, active means well fitted curve in the direction sought with a large enough effect; inconclusive means small, poorly fitted or top-dose-only effect, or another doubt; inactive means no such curve, though single readings can be large; an effect the other way counts as inactive or inconclusive.

SMILES	DRD3 antagonist	mIDH1 inhibitor	D3 ag	a7 integrin act	B2AR arrestin
COc1ccccc1CC(=O)Nc1ccc(S(=O)(=O)N(C)C2CCN(C)CC2)cc1	-51.3*	4.1%	-21.3	-32.3%	-0.1%
Oc1ccc(CN2CCCCC2)nc1-c1ccccc1	-51.6*	8.1%	12.6	5.6%	-0.7%
CC(C)(C)n1ncc2c(=O)n(CC(=O)Nc3ccc(Cl)cc3)cnc21	-53.9*	-1.8%	-14.4	16.7%	0.1%
Cc1ccc(OCC(=O)NCC(=O)OCc2cc(=O)n3nc(C(C)C)sc3n2)cc1	nt	28.8%	-10.1	nt	nt
O=C(NCCN1CCC(n2c(=O)[nH]c3ccccc32)CC1)c1ccc(F)c(F)c1	-93.2*	nt	-12.0	nt	nt
CCOC(=O)C1CCCN(C(=O)c2ccc3c(c2)N(Cc2ccccc2F)C(=O)c2ccccc2S3=O)C1 (configuration not stated)	nt	-1.8%	9.0	nt	nt
CCn1cnc2c1c(=O)n(CC(=O)Nc1ccc3c(c1)OC(F)(F)O3)c(=O)n2Cc1ccccc1	-50.1*	-1.0%	3.4	43.4%	-1.6%
OC1(c2ccccc2)CCN(Cc2ccccc2)C2CCCCC21 (configuration not stated)	-85.2*	-0.6%	12.2	-1.1%	0.1%
COC(=O)c1ccc(NC(=O)C2CCN(C(=O)c3ccc(F)cc3)CC2)cc1	nt	-5.7%	0.4	nt	nt
CCc1cccc(NC(=O)c2coc(=O)c3ccccc23)c1	nt	10.3%	-1.9	nt	nt
S=C(Nc1cc(Cl)cc(Cl)c1)NC1CCN(Cc2ccccc2)CC1	-93.9*	-6.2%	-14.1	-39.7%	-0.6%
COc1ccc(S(=O)(=O)N2CCN(Cc3ccc4c(c3)OCO4)CC2)cc1OC	nt	17.9%	3.3	nt	nt
Cc1cccc(N2CCN(Cc3ccc(Br)o3)CC2)c1C	-56.2*	12.7%	-26.1	-15.8%	0.3%
Clc1ccccc1CSC1=NCCCN1	-11.2	-3.4%	0.1	9.7%	0.1%
CCC(=O)Nc1ccc2c(c1)Cc1cc([N+](=O)[O-])ccc1-2	13.6	7.6%	4.4	12.8%	nt
COc1cc(CN2CCCCC2)ccc1OCc1ccccc1	22.4	14.6%	-15.8	0.0%	-0.2%
COc1ccc(-c2noc(CCC(=O)N3CCN(c4ccccc4C(F)(F)F)CC3)n2)cc1	117.0	-13.7%	30.5*	-21.4%	-0.3%
CCC(=O)N1CCc2cc(CNS(=O)(=O)c3ccc(NC(=O)CC(C)C)cc3)ccc21	nt	-4.9%	0.4	nt	nt
COc1ccccc1CNC(=O)[C@H](C)NC(=O)C1CCN(C(=O)[C@@H](N)C(C)C)CC1	-4.9	5.5%	38.0*	26.6%	-0.6%
Cc1cc(C)nc(SCc2nc3ncccn3c2Br)n1	-52.2*	9.0%	2.3	1.4%	0.1%
O=C(Cc1ccccc1)N(Cc1cccnc1)c1nc2c(F)cc(F)cc2s1	nt	0.0%	0.9	nt	nt
CCOC(=O)c1c(NC(=O)CSc2ncccn2)sc2c1CCN(Cc1ccccc1)C2	-81.0*	12.1%	-11.8	-32.6%	-0.8%
c1ccc(CNc2nc(NCc3ccccc3)c3sccc3n2)cc1	0.0	nt	4.3	nt	nt
Cn1c(=O)n(C)c2cc([N+](=O)[O-])c(N3CCN(C(=O)c4cccc(Cl)c4)CC3)cc21	-59.8*	-1.2%	-13.7	-38.0%	-0.5%
CN(C)CCCN(C(=O)c1ccc(Br)s1)c1nc2ccc(F)cc2s1	nt	-3.4%	-18.7	nt	nt
COc1ccccc1N(CC(=O)N1CCC(C)CC1)S(=O)(=O)c1ccc(C)cc1	nt	14.3%	-3.4	nt	nt
CC1(C(=O)Nc2cccc(Oc3ccccc3)c2)CCN1Cc1cc2ccccc2o1 (configuration not stated)	9.2	nt	-0.2	nt	nt
COC(=O)[C@]1(Cc2ccccc2)N[C@H](c2ccc(-c3ccc(F)cc3)cc2)[C@@H]2C(=O)N(C)C(=O)[C@@H]21	0.0	23.5%	-34.1	2.9%	-0.1%
